Laboratory results reported in PubChem BioAssay (NCI).
Compounds without any hit were thinned out: in the full panel of roughly 83,000, 20% have a hit.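 48-hour exposure, single concentration, 96-well plates; percent growth endpoint where 0 means no net growth. Active: below 10.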 Unmarked numbers belong to inactive results. Activity calls are given as the source filed them.

Tests used:
Assay in all cases: NCI-60 one-dose screen, 48 h (100 = growth as untreated, 0 = no growth, -100 = all killed)
Settings in all cases: 10 µM unless noted
[1] = test system: DU-145 prostate
[2] = test system: K-562 leukemia
[3] = test system: MALME-3M melanoma
[4] = test system: MDA-MB-231 breast
[5] = test system: RXF 393 renal
[6] = test system: SF-268 CNS
[7] = test system: SF-295 CNS
[8] = test system: SF-539 CNS
[9] = test system: UACC-257 melanoma
[10] = test system: M14 melanoma
[11] = test system: HCT-15 colon
[12] = test system: HT29 colon
[13] = test system: SNB-75 CNS
[14] = test system: SNB-19 CNS
[15] = test system: U251 CNS
[16] = test system: PC-3 prostate
[17] = test system: SK-MEL-5 melanoma
[18] = test system: UACC-62 melanoma
[19] = test system: LOX IMVI melanoma
[20] = test system: SK-MEL-28 melanoma

CCCCCCSc1ncnc2nc[nH]c12
growth [1]: 95% | growth [2]: 70.7% | growth [3]: 102% | growth [4]: 96.8% | growth [5]: 78.1% | growth [6]: 96.3% | growth [7]: 88.8% | growth [8]: 87.4% | growth [9]: 91.4% | growth [10]: 97% | growth [11]: 90.8% | growth [12]: 103% | growth [13]: 91.2% | growth [14]: 86.2% | growth [15]: 90.1% | growth [16]: 85.2% | growth [17]: 94% | growth [18]: 77% | growth [19]: 80.1% | growth [20]: 101%

Cc1ccc(NC(=S)/N=c2/n(-c3ccccc3)nc3n2CCN3C2=NCCN2)cc1
growth [1]: 111% | growth [2]: 121% | growth [3]: 113% | growth [4]: 92.9% | growth [5]: 101% | growth [6]: 109% | growth [7]: 99.3% | growth [8]: 102% | growth [9]: 109% | growth [10]: 82.8% | growth [11]: 107% | growth [12]: 99.1% | growth [13]: 80.6% | growth [14]: 119% | growth [15]: 108% | growth [16]: 85.6% | growth [17]: 101% | growth [18]: 99.2% | growth [19]: 108% | growth [20]: 108%

c1ccc2c(c1)CN(CCCN1CCOCC1)C2
growth [1]: 107% | growth [2]: 104% | growth [3]: 99.7% | growth [4]: 107% | growth [5]: 117% | growth [6]: 103% | growth [7]: 97.9% | growth [8]: 98.9% | growth [9]: 93.9% | growth [10]: 97% | growth [11]: 102% | growth [12]: 107% | growth [13]: 89.7% | growth [14]: 96.1% | growth [15]: 97.8% | growth [16]: 96.4% | growth [17]: 99.1% | growth [18]: 96.7% | growth [19]: 107% | growth [20]: 105%

Cc1cnc([C@]23CC[C@@H](C)[C@H](C)[C@H]2C2=CC[C@@H]4[C@@]5(C)Cc6c([nH]c7ccccc67)C(C)(C)[C@@H]5CC[C@@]4(C)[C@]2(C)CC3)o1
growth [1]: 69.9% [100 µM] | growth [2]: 38.3% [100 µM] | growth [3]: 59.1% [100 µM] | growth [4]: 38.3% [100 µM] | growth [5]: 101% [100 µM] | growth [6]: 36.1% [100 µM] | growth [7]: 31.7% [100 µM] | growth [8]: 6.53% [100 µM] (active) | growth [9]: 61.5% [100 µM] | growth [10]: 28.4% [100 µM] | growth [11]: 66.8% [100 µM] | growth [12]: 25.7% [100 µM] | growth [13]: 62.4% [100 µM] | growth [14]: 35.6% [100 µM] | growth [15]: 41.7% [100 µM] | growth [16]: 55.4% [100 µM] | growth [17]: 29% [100 µM] | growth [18]: 24.4% [100 µM] | growth [19]: 17.3% [100 µM] | growth [20]: 20.3% [100 µM]

Cc1ccc(S(=O)(=O)Oc2ccc([N+](=O)[O-])cc2[N+](=O)[O-])cc1
growth [1]: 116% | growth [2]: 29% | growth [3]: 63.6% | growth [4]: 94.3% | growth [5]: 111% | growth [6]: 96.5% | growth [7]: 108% | growth [8]: 93.6% | growth [9]: 86.2% | growth [10]: -8.49% (active) | growth [11]: 19% | growth [12]: 98.2% | growth [13]: 98.9% | growth [14]: 110% | growth [15]: 94.4% | growth [16]: 83.6% | growth [17]: 76.5% | growth [18]: 82.5% | growth [19]: 10.1% | growth [20]: 113%

CCN=C1C=CC(=C(c2ccc(N(CC)CC)cc2)c2ccc(N(CC)CC)cc2)c2ccccc21
growth [1]: -96.5% (active) | growth [2]: -13.6% (active) | growth [3]: -82.6% (active) | growth [4]: -8.34% (active) | growth [5]: -74.4% (active) | growth [6]: -18.6% (active) | growth [7]: -80.9% (active) | growth [8]: -82.9% (active) | growth [9]: -69.9% (active) | growth [10]: -67% (active) | growth [11]: -70.9% (active) | growth [12]: -59.7% (active) | growth [13]: -22% (active) | growth [14]: -57.8% (active) | growth [15]: -89.1% (active) | growth [16]: -66.8% (active) | growth [17]: -99.5% (active) | growth [18]: -37.4% (active) | growth [19]: -64.6% (active) | growth [20]: -67.6% (active)

COc1ccc(C2CC(c3ccc4ccccc4c3)=NN2c2nc(O)c(C3=c4cc(OC)ccc4=NC3=O)s2)cc1 (stereo not given)
growth [1]: 1.32% (active) | growth [2]: 0.0361% (active) | growth [3]: -61.7% (active) | growth [4]: -54.7% (active) | growth [5]: -66.3% (active) | growth [6]: -32.5% (active) | growth [7]: -59% (active) | growth [8]: -27.9% (active) | growth [9]: -52.5% (active) | growth [10]: -67.1% (active) | growth [11]: -29.1% (active) | growth [12]: -57.3% (active) | growth [13]: -57.1% (active) | growth [14]: -14.2% (active) | growth [15]: -92% (active) | growth [16]: -71.1% (active) | growth [17]: -93.3% (active) | growth [18]: -56% (active) | growth [19]: -77.6% (active) | growth [20]: -48.5% (active)

CCn1cc(-c2cc(-c3ccc(Cl)cc3)nc(N)n2)c(-c2ccc(Br)cc2)n1
growth [1]: 99.4% | growth [2]: 77.4% | growth [3]: 93.8% | growth [4]: 60.6% | growth [5]: 94.8% | growth [6]: 94.8% | growth [7]: 84.3% | growth [8]: 87.3% | growth [9]: 73.5% | growth [10]: 74.5% | growth [11]: 64.9% | growth [12]: 55.8% | growth [13]: 82.4% | growth [14]: 88.7% | growth [15]: 87% | growth [16]: 47% | growth [17]: 90.8% | growth [18]: 60.7% | growth [19]: 88.5% | growth [20]: 61.3%

CCOC(=O)c1nn(C2CCCCO2)c2ccc(NC(=O)CSc3nc4ccccc4c(=O)[nH]3)cc12 (stereo not given)
growth [1]: 102% | growth [2]: 99.4% | growth [3]: 103% | growth [4]: 79.9% | growth [5]: 71.8% | growth [6]: 90.1% | growth [7]: 97.6% | growth [8]: 82.4% | growth [9]: 102% | growth [10]: 100% | growth [11]: 99.5% | growth [12]: 125% | growth [13]: 68.5% | growth [14]: 76.3% | growth [15]: 97.2% | growth [16]: 105% | growth [17]: 98.1% | growth [18]: 94.5% | growth [19]: 96.2% | growth [20]: 105%

N#Cc1c(Cl)nc(SCC2CO2)nc1-c1ccccc1 (stereo not given)
growth [1]: 123% | growth [2]: 128% | growth [3]: 85.1% | growth [4]: 118% | growth [5]: 101% | growth [6]: 116% | growth [7]: 117% | growth [8]: 105% | growth [9]: 39.9% | growth [10]: 98.5% | growth [11]: 110% | growth [12]: 111% | growth [13]: 95.6% | growth [14]: 106% | growth [15]: 104% | growth [16]: 110% | growth [17]: 107% | growth [18]: 107% | growth [19]: 98.4% | growth [20]: 114%

COc1ccc(/C=C2\N=C(Nc3ccccc3)N(NC(=O)c3ccccn3)C2=O)cc1
growth [1]: 109% | growth [2]: 81.1% | growth [3]: 105% | growth [4]: 94.6% | growth [5]: 95.8% | growth [6]: 101% | growth [7]: 98.2% | growth [8]: 98.3% | growth [9]: 108% | growth [10]: 101% | growth [11]: 91.6% | growth [12]: 112% | growth [13]: 72.4% | growth [14]: 87.2% | growth [15]: 95.8% | growth [16]: 101% | growth [17]: 93.4% | growth [18]: 86.2% | growth [19]: 95.5% | growth [20]: 102%

C=C(CN=[N+]=[N-])[C@@H]1CC[C@]2(C)[C@H](CC[C@@H]3[C@H]4[C@H]5OC(=O)[C@@]4(CCC5(C)C)CC[C@]32C)[C@@]1(C)CCC#N
growth [1]: 98.2% [100 µM] | growth [2]: 45.6% [100 µM] | growth [3]: 90.1% [100 µM] | growth [4]: 48.9% [100 µM] | growth [5]: 108% [100 µM] | growth [6]: 92.9% [100 µM] | growth [7]: 96.7% [100 µM] | growth [8]: 88% [100 µM] | growth [9]: 77.2% [100 µM] | growth [10]: 69.1% [100 µM] | growth [11]: 87.6% [100 µM] | growth [12]: 61.7% [100 µM] | growth [13]: 89.6% [100 µM] | growth [14]: 90.5% [100 µM] | growth [15]: 79.6% [100 µM] | growth [16]: 45.3% [100 µM] | growth [17]: 41.5% [100 µM] | growth [18]: 57.7% [100 µM] | growth [19]: 69.3% [100 µM] | growth [20]: 98.4% [100 µM]

C#C[C@]1(O)CC[C@H]2[C@@H]3CC=C4c5nc(Nc6ccccn6)sc5CC[C@]4(C)[C@H]3CC[C@@]21C
growth [1]: 17.2% | growth [2]: 2.53% (active) | growth [3]: 10.9% | growth [4]: -23.1% (active) | growth [5]: -66% (active) | growth [6]: -24% (active) | growth [7]: -72.2% (active) | growth [8]: -64.7% (active) | growth [9]: -54.7% (active) | growth [10]: -35.9% (active) | growth [11]: 1.7% (active) | growth [12]: 16.9% | growth [13]: -42.4% (active) | growth [14]: 11% | growth [15]: -26.2% (active) | growth [16]: -28.6% (active) | growth [17]: -82.2% (active) | growth [18]: -28.4% (active) | growth [19]: -68% (active) | growth [20]: -68.2% (active)
